Consider ten molecules from PubChem BioAssay (Tox21).

SMILES strings stand for the structures. Values joined by “and” are separate entries in the source; they are usually repeats but may differ in a detail not shown here. Equal entries are not always repeated. Results filed as inconclusive are left out. More than one record can exist for a structure, and the calls need not agree. Active and inactive are the calls of the source. Unless noted, calls come from the whole dose curve; as a rule, active = well fitted curve in the direction sought with a large enough effect in the repeat runs; inconclusive = weak or mixed curves; inactive = no such curve, though single readings can be large; an effect the other way counts as inactive or inconclusive.

Assay [1] deals with Thyrotropin receptor (Homo sapiens) (UniProt P16473). Nature of the assay: qHTS assay to identify small molecule agonists of the thyroid stimulating hormone receptor (TSHR) signaling pathway (AID 1224843; calls by dose curve; note: nearly all actives have a fitted effect of over 45% in size). Put shortly: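 A cell-based cAMP HTRF format was run in TSHR-transfected HEK293 cells, 800 per well. Treatment: 30 min, room temperature. Detection: 1 h with labelled cAMP and anti-cAMP cryptate. Concentration-response over 15 points, three replicates.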
Sequence of Thyrotropin receptor (Homo sapiens) (P16473 whole entry, looked up): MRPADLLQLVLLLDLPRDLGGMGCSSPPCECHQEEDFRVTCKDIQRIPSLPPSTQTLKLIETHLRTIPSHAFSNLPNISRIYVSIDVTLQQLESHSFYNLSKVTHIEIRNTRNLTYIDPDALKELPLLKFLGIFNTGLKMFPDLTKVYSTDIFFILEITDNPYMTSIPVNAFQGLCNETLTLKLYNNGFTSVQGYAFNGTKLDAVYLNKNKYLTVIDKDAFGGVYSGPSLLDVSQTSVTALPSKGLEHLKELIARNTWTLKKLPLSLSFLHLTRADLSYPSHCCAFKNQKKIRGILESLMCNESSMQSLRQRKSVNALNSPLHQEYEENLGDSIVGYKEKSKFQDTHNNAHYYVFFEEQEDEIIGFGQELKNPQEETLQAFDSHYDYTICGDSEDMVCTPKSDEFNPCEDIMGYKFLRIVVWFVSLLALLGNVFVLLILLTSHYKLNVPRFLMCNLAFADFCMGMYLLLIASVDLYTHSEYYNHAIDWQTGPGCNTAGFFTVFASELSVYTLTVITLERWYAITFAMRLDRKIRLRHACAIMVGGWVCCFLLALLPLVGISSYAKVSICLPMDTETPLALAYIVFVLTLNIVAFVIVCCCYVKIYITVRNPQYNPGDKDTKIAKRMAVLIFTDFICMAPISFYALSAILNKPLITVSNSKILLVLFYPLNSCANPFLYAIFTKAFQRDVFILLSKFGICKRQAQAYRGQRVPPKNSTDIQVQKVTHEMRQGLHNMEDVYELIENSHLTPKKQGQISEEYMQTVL
For orientation: In qHTS, concentration-response curves come from the screen itself.

Assay [2] can be described thus: qHTS assay to identify small molecule agonists of the hypoxia (HIF-1) signaling pathway - cell viability counter screen (AID 1224844; calls by dose curve; note: nearly all actives have a fitted effect of over 50% in size). In a few lines:
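CellTiter-Glo luminescence read-out, 30 min RT, taken in the same wells as the beta-lactamase HRE reporter assay; HRE-bla ME-180 cells, 0.5% dialyzed FBS, 17 hr compound treatment at 37C, 5% CO2.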

Assay [3] is described as follows: qHTS assay to identify small molecule agonists of H2AX (AID 1224845; active = well fitted activation curve with a large enough effect in the signal ratio in the repeat runs, not every such curve was filed as active; the % refers to the signal ratio; note: potency is the fitted concentration of half-maximal effect). In a few lines: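 Phospho-H2AX Ser139 measured by HTRF (ex 320 nm; em 665 and 620 nm) after 24 hr antibody incubation. Compounds, 15 concentrations, 0.76% DMSO, were applied to CHO-K1 cells for 3hr at 37C before lysis.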
Assay [4] can be described thus: qHTS assay to identify small molecule agonists of the hypoxia (HIF-1) signaling pathway (AID 1224846; active = well fitted activation curve with a large enough effect in the signal ratio in the repeat runs, not every such curve was filed as active; the % refers to the signal ratio). In a few lines:
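Beta-lactamase FRET read-out (CCF4-AM substrate) from ME-180 cells carrying an HRE-driven bla reporter, after 17 hrs compound exposure at 37C/5% CO2. Cells were seeded at 2,000 per well in 0.5% dialyzed FBS medium and preincubated 5 hrs.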

A short description of assay [5]: qHTS assay to identify small molecule agonists of H2AX - cell viability counter screen (AID 1224847; calls by dose curve; note: nearly all actives have a fitted effect of over 30% in size; note: potency is the fitted concentration of half-maximal effect). In a few lines:
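Read-out: CellTiter-Glo luminescence, 30 min RT. Cells: wild-type CHO-K1, 1000/well, 10% FBS, plated overnight at 37C. Treatment: 15 concentrations, 3 hr, 37C, 0.76% DMSO.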

Assay [6] in a line: qHTS RealTime-Glo MT Cell Viability Assay in HepG2 cells - 24 hour (AID 1224867). Note: nearly all actives have a fitted effect of over 50% in size. In a few lines: (§1)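 Cell number in HepG2 cultures estimated from NanoLuc luminescence generated by metabolic reduction of a prosubstrate by living cells. The homogeneous, nonlytic format allowed repeated reads at 0, 8, 16, 24, 32 and 40 h of compound exposure.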
A short description of assay [7]: qHTS RealTime-Glo MT Cell Viability Assay in HEK293 cells - 32 hour (AID 1224868). Note: nearly all actives have a fitted effect of over 50% in size. Note: potency is the fitted concentration of half-maximal effect. Put shortly: (§2)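 Homogeneous bioluminescent viability format in HEK293 cells (600 cells/well). Following 5 h at 37 C/5% CO2, 23 nL compound was pintooled; the signal was measured repeatedly during 40 h incubation.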
Assay [8] can be described thus: A CellTox Green Cytotoxicity Assay to monitor cytotoxicity in HEK293 cells - 0 hour (AID 1224869). Note: nearly all actives have a fitted effect of over 50% in size. Put shortly: (§3)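 Read-out: fluorescence of a cell-impermeant cyanine dye staining DNA of dead cells, proportional to cytotoxicity. HEK293, 600 cells/well with reagent, compound (23 nL DMSO) added after 5 h; reads at 0, 8, 16, 24, 32, 40 h.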
Assay [9] can be described thus: qHTS RealTime-Glo MT Cell Viability Assay in HepG2 cells - 40 hour (AID 1224870). Note: nearly all actives have a fitted effect of over 50% in size. Put shortly: (§4)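 Real-time viability: cells seeded at 600 per well together with NanoLuc and cell-permeant prosubstrate, compounds added after 5 h incubation. Luminescence tracked at 0, 8, 16, 24, 32 and 40 h of exposure.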
Assay [10] is described as follows: A CellTox Green Cytotoxicity Assay to monitor cytotoxicity in HEK293 cells - 40 hour (AID 1224871). Note: nearly all actives have a fitted effect of over 45% in size. Put shortly: as §3
Assay [11] can be described thus: qHTS RealTime-Glo MT Cell Viability Assay in HEK293 cells - 16 hour (AID 1224872). Note: nearly all actives have a fitted effect of over 50% in size. Note: potency is the fitted concentration of half-maximal effect. In a few lines:
as §2

Assay [12] can be described thus: qHTS RealTime-Glo MT Cell Viability Assay in HepG2 cells - 8 hour (AID 1224873). Note: nearly all actives have a fitted effect of over 55% in size. In a few lines:
as §4

The nature of assay [13]: qHTS RealTime-Glo MT Cell Viability Assay in HEK293 cells - 40 hour (AID 1224874). Note: nearly all actives have a fitted effect of over 50% in size. Note: potency is the fitted concentration of half-maximal effect. Conditions: RealTime-Glo luminescence; max response: stronger effect = lower value. Put shortly:
(§5)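 Luminescence readout at each listed time point; HEK293, 600 cells/well, RealTime-Glo MT reagent added with cells; compounds pinned (23 nL in DMSO) after 5 h at 37 C; continuous culture at 37 C.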

Assay [14] in a line: A CellTox Green Cytotoxicity Assay to monitor cytotoxicity in HEK293 cells - 24 hour (AID 1224875). Note: nearly all actives have a fitted effect of over 45% in size. In a few lines:
as §3

Assay [15] is described as follows: A CellTox Green Cytotoxicity Assay to monitor cytotoxicity in HepG2 cells - 16 hour (AID 1224876). Note: nearly all actives have a fitted effect of over 45% in size. Note: potency is the fitted concentration of half-maximal effect. In a few lines:
(§6)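 HepG2, 600 cells/well premixed w/ CellTox Green; 5 h settle, 37 C/5% CO2; pintool cpd add (DMSO); 37 C, 40 h; fluorescence read at 0, 8, 16, 24, 32, 40 h.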

Assay [16] can be described thus: qHTS RealTime-Glo MT Cell Viability Assay in HepG2 cells - 32 hour (AID 1224877). Note: nearly all actives have a fitted effect of over 55% in size. In a few lines: as §1
Assay [17] is described as follows: A CellTox Green Cytotoxicity Assay to monitor cytotoxicity in HepG2 cells - 24 hour (AID 1224878). Note: nearly all actives have a fitted effect of over 45% in size. Note: potency is the fitted concentration of half-maximal effect. Put shortly:
as §6

A short description of assay [18]: A CellTox Green Cytotoxicity Assay to monitor cytotoxicity in HepG2 cells - 40 hour (AID 1224879). Note: nearly all actives have a fitted effect of over 40% in size. Note: potency is the fitted concentration of half-maximal effect. Put shortly: as §6
Assay [19] is described as follows: qHTS RealTime-Glo MT Cell Viability Assay in HEK293 cells - 0 hour (AID 1224880). Put shortly: as §5
Assay [20] is described as follows: qHTS assay to identify small molecule agonists of the estrogen related receptor (ERR) signaling pathway from Tox21 library (AID 1224849; calls by dose curve; note: nearly all actives have a fitted effect of over 15% in size). As to conditions: ERR reporter cell line, ONE-Glo luciferase, 18 h. Put shortly:
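Luminescence readout (ONE-Glo, 30 min RT) after 18 h compound exposure at 37 C of NTP-supplied ERR reporter cells; cells were plated 6 h before compound addition by pin tool.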
% is set by controls: 0 for no effect and ±100 for the full control effect.

`F[B-](F)(F)F`: the Potency result in assay [1], in [2], in assay [5], in [6], in [7] and in assay [8] was “inactive” in each case. For the same molecule, the Potency result in [9], in assay [10], in assay [11], in [12], in [14] and in assay [15] was “inactive” in each case. In addition, the Potency result in [16], in assay [17] and in [19] was “inactive” in each case. Further, the Potency entry in assay [3] was “inactive and 115 µM (active)”; in assay [18], “inactive and 39.5 µM (active)”. For the same molecule, the molecule was called inactive in assay [4]. Also, in assay [13], the max response is 7.4% (inactive) and 8.65% (inactive) and 0.515% (inactive).
Regarding `CCCCCCCC(=O)OCC(COC(=O)CCCCCCC)OC(=O)CCCCCCC`, the Potency result in assay [1], in assay [2], in assay [3], in assay [5], in [6] and in [7] was “inactive” each time. Besides, the Potency result in assay [8], in [9], in assay [10], in [11], in assay [12] and in [14] was “inactive” throughout. Also, the Potency result in [15], in assay [16], in assay [17], in assay [18] and in [19] was “inactive” in each case. The molecule was called inactive in assay [4]. The max response in assay [13] is 4.45% (inactive) and -0.248% (inactive) and 1.22% (inactive).
Take `CCN(CC)C(=O)c1cccc(C)c1`: the Potency result in assay [1], in assay [2], in assay [3], in [5], in [6] and in assay [7] was “inactive” in each case. Further, the Potency result in assay [8], in assay [9], in assay [11], in assay [12], in assay [14] and in [15] was “inactive” each time. Further, the Potency entry in assay [16], in assay [17], in assay [18] and in assay [19] was “inactive” throughout. Also, the result in [4] was inactive. Further, the activity change, positive = activation in [20] (at 42.5 µM (top of the series)) was 5.47% (inactive); in assay [20] (at 92.4 µM (top of the series)), 0.249% (inactive) and -23.9% (inactive). Moreover, the max response in assay [13] is -1.16% (inactive) and -0.892% (inactive) and 2.65% (inactive).
Take `O=C1O[C@H]([C@@H](O)CO)C(O)=C1O`: the Potency result in assay [1], in [2], in assay [3], in [5], in [6] and in [7] was “inactive” each time. Besides, the Potency result in assay [8], in assay [9], in assay [10], in [11], in assay [12] and in assay [14] was “inactive” each time. The Potency result in [15], in [17], in [18] and in [19] was “inactive” each time. Moreover, the molecule was classed as inactive in [4]. Further, in assay [13], the max response is 5.34% (inactive) [middle of 5 runs].
Take `CC12CCC(CC1)C(C)(C)O2`: the Potency entry in [1], in [2], in [3], in assay [5], in assay [6] and in assay [7] was “inactive” in each case. The Potency entry in assay [8], in assay [9], in assay [10], in assay [11], in [12] and in assay [14] was “inactive” each time. In addition, the Potency entry in [15], in assay [16], in assay [17], in assay [18] and in [19] was “inactive” in each case. Moreover, in assay [4], the molecule was classed as inactive. Moreover, the max response in assay [13] was -1.4% (inactive) and 0.858% (inactive) and 5.76% (inactive).
For `OC[C@H]1O[C@H](O[C@]2(CCl)O[C@H](CCl)[C@@H](O)[C@@H]2O)[C@H](O)[C@@H](O)[C@H]1Cl`, the Potency entry in assay [1], in assay [2], in assay [3], in assay [5], in assay [6] and in assay [7] was “inactive” in each case. Moreover, the Potency result in [8], in assay [9], in [11], in assay [12], in assay [14] and in assay [15] was “inactive” throughout. The Potency entry in assay [17], in assay [18] and in [19] was “inactive” each time. Also, the call in assay [4] was inactive. The max response in assay [13] was -6.96% (inactive) and 4.96% (inactive) and 1.17% (inactive).
As to `Nc1ccc(S(N)(=O)=O)cc1`, the Potency result in assay [1], in [2], in assay [3], in assay [5], in assay [6] and in [7] was “inactive” throughout. The Potency result in assay [8], in assay [9], in assay [11], in assay [12], in assay [14] and in assay [15] was “inactive” throughout. Moreover, the Potency entry in assay [16], in [17], in [18] and in assay [19] was “inactive” throughout. Besides, the molecule was called inactive in assay [4]. Also, the max response in [13] is 9.21% (inactive) and 0.884% (inactive) and 1.65% (inactive).
As to `Cc1cc(C)nc(NS(=O)(=O)c2ccc(N)cc2)n1`, the Potency entry in assay [1], in assay [2], in [3], in assay [5], in assay [6] and in assay [7] was “inactive” throughout. Moreover, the Potency entry in assay [8], in [9], in assay [10], in [11], in [12] and in [14] was “inactive” in each case. Further, the Potency entry in assay [15], in [16], in [17], in [18] and in assay [19] was “inactive” each time. Moreover, the call in assay [4] was inactive. In addition, the max response in assay [13] is -37.4% (inactive) and -3.88% (inactive) and 7.67% (inactive).
Take `CCCCCCc1ccc(O)cc1O`: the Potency result in assay [1], in [2], in assay [3], in assay [6], in [8] and in assay [9] was “inactive” in each case. Besides, the Potency entry in assay [12], in assay [16] and in [19] was “inactive” in each case. In addition, the result in [4] was inactive. For the same molecule, the Potency was 113 µM (active) and 101 µM (active) in assay [5]; 21.9 µM (active) and 9.77 µM (active) in assay [7]; 19.6 µM (active) and 11 µM (active) in assay [11]; 19.6 µM (active) and 12.3 µM (active) in assay [13]; “inactive and 43.6 µM (active) and 21.3 µM (active)” in assay [15]; 49.1 µM (active) and 38.9 µM (active) and 21.3 µM (active) in assay [17]. Also, the Potency in assay [18] is 49.1 µM (active) and 38.9 µM (active) and 19 µM (active). Moreover, the activity change, positive = activation in [20] (at 42.5 µM (top of the series)) is 2.16% (inactive); in [20] (at 92.4 µM (top of the series)), -16.7% (inactive) and -6.89% (inactive).
In the case of `CC(C)c1c(C(=O)Nc2ccccc2)c(-c2ccccc2)c(-c2ccc(F)cc2)n1CC[C@@H](O)C[C@@H](O)CC(=O)O`, the Potency result in assay [1], in assay [2], in assay [5], in assay [6], in assay [7] and in assay [8] was “inactive” throughout. The Potency entry in assay [9], in assay [10], in assay [11], in assay [12], in assay [14] and in assay [15] was “inactive” each time. In addition, the Potency result in assay [16] and in assay [19] was “inactive” in each case. The molecule was called inactive in [4]. Besides, the max response in [13] was -21% (inactive). Besides, the Potency in assay [17] was 2.98 µM (active) and 45.8 µM (active) and 4.77 µM (active); in [18] it was 4.21 µM (active) and 5.13 µM (active) and 7.56 µM (active).
